Measured values from PubChem BioAssay (Tox21).
Values joined by “and” are separate entries in the source; they are usually repeats but may differ in a detail not shown here. Equal values may be shown once. Records with an inconclusive call do not appear. Where a call stands in place of a potency, no number is given. A structure can be active in one record and inactive in another. Active and inactive are the calls of the source. Unless noted, calls come from the whole dose curve; as a rule, active = well fitted curve in the direction sought with a large enough effect in the repeat runs; inconclusive = weak or mixed curves; inactive = no such curve, though single readings can be large; an effect the other way counts as inactive or inconclusive.

Key:
[1] = qHTS assay to identify small molecule agonists of the estrogen related receptor (ERR) signaling pathway from Tox21 library (AID 1224849; calls by dose curve; note: nearly all actives have a fitted effect of over 15% in size); settings: ERR reporter cell line, ONE-Glo luciferase, 18 h
Outline: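 Luminescent agonist read-out (One-Glo, 30-minute room-temperature incubation) following 18-hour compound treatment at 37 C of the ERR cell line, which had been plated 6 hours before dosing.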

[2] = qHTS RealTime-Glo MT Cell Viability Assay in HepG2 cells - 24 hour (AID 1224867); settings: RealTime-Glo luminescence; series mostly up to 76.8 µM; note: nearly all actives have a fitted effect of over 50% in size; note: potency is the fitted concentration of half-maximal effect
Outline: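 Cells + NanoLuc/prosubstrate dispensed (600 cells/well) → 5 h at 37 C/5% CO2 → compounds in DMSO transferred → 40 h incubation at 37 C, luminescence read at 0, 8, 16, 24, 32, 40 h.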

[3] = qHTS RealTime-Glo MT Cell Viability Assay in HEK293 cells - 32 hour (AID 1224868); settings: RealTime-Glo luminescence; series mostly up to 76.8 µM; note: nearly all actives have a fitted effect of over 50% in size; note: potency is the fitted concentration of half-maximal effect; for activity change, negative = cytotoxic: top concentration of the series differs between compounds
Outline: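 Tox21 10K qHTS, HEK293, 600 cells/well, RealTime-Glo reagent co-dispensed with cells; 5 h preincubation, compound by pintool, 37 C, luminescence at 0–40 h.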

[4] = A CellTox Green Cytotoxicity Assay to monitor cytotoxicity in HEK293 cells - 0 hour (AID 1224869); settings: CellTox Green fluorescence; series mostly up to 76.8 µM; note: nearly all actives have a fitted effect of over 50% in size; note: potency is the fitted concentration of half-maximal effect
Outline: (§1)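 Fluorescence from a DNA-binding dye excluded by viable cells was measured repeatedly in the same HEK293 wells (600 cells/well) during continuous compound exposure at 37 C. Each assay gives one read point: 0, 8, 16, 24, 32 or 40 h.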

[5] = qHTS RealTime-Glo MT Cell Viability Assay in HepG2 cells - 40 hour (AID 1224870); settings: RealTime-Glo luminescence; series mostly up to 76.8 µM; note: nearly all actives have a fitted effect of over 50% in size; note: potency is the fitted concentration of half-maximal effect
Outline: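 HepG2 cells mixed with RealTime-Glo MT reagents (NanoLuc plus cell-permeant prosubstrate) were seeded at 600 cells/well, incubated 5 h at 37 C/5% CO2, then pinned with compounds in DMSO; nonlytic luminescence tracked viability during 40 h treatment.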

[6] = A CellTox Green Cytotoxicity Assay to monitor cytotoxicity in HEK293 cells - 40 hour (AID 1224871); settings: CellTox Green fluorescence; series mostly up to 76.8 µM; note: nearly all actives have a fitted effect of over 45% in size; note: potency is the fitted concentration of half-maximal effect
Outline: as §1

[7] = qHTS assay to identify small molecule agonists of H2AX - cell viability counter screen (AID 1224847; calls by dose curve; note: nearly all actives have a fitted effect of over 30% in size; note: potency is the fitted concentration of half-maximal effect;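 for activity change, negative = cytotoxicity: wild-type CHO-K1 cells; top concentration of the series differs between compounds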); settings: CHO-K1 viability, CellTiter-Glo luminescence, 3 h; series mostly up to 154 µM
Outline: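 For this counter screen, overnight-attached CHO-K1 cells received test compounds (15 concentrations, 0.76% DMSO final); 3 hr later at 37C, CellTiter-Glo reagent was added and luminescence recorded after 30 min at room temperature.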

[8] = qHTS assay to identify small molecule antagonists of the estrogen related receptor (ERR) signaling pathway from Tox21 library (AID 1224848); settings: ERR reporter cell line, luciferase antagonist mode, 18 h; series mostly up to 92.4 µM; note: nearly all actives have a fitted effect of over 50% in size; note: potency is the fitted concentration of half-maximal effect
Outline: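 First, 2,000 ERR cells per well were plated and held 6 h at 37 C/5% CO2. Next, compounds in DMSO were pinned in and left 18 h at 37 C. Finally, ONE-Glo was added and luminescence read after 30 min at room temperature.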

[9] = qHTS assay to identify small molecule agonists of the hypoxia (HIF-1) signaling pathway (AID 1224846; active = well fitted activation curve with a large enough effect in the signal ratio in the repeat runs, not every such curve was filed as active; the % refers to the signal ratio); settings: HRE-bla ME-180 cells, beta-lactamase ratio, 17 h; series mostly up to 76.8 µM
Outline: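 Compounds added to ME-180 cells carrying hypoxia-response-element beta-lactamase reporter (0.5% dialyzed FBS, 5 h preplating), 17 h at 37C; agonist activity detected by CCF4-AM B/G FRET read-out.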

## CN1CCC[C@@H]1CCO[C@](C)(c1ccccc1)c1ccc(Cl)cc1
[1]; at 42.5 µM (top of the series)
  activity change, positive = activation: -35.9% (inactive)
[2]
  Potency: 23.9 µM (active)
[3]
  Potency: 19 µM (active)
[4]
  Potency: inactive
[5]
  Potency: 23.9 µM (active)
[6]
  Potency: 26.8 µM (active)

## Oc1ccccc1O
[7]
  Potency: inactive
[2]
  Potency: inactive
[3]
  Potency: 39.4 µM (active) and 21.9 µM (active)
[4]
  Potency: inactive
[5]
  Potency: inactive
[6]
  Potency: inactive

## O=C(O)c1cc(N=Nc2ccc([N+](=O)[O-])cc2)ccc1O
[7]
  Potency: inactive
[8]
  Potency: inactive
[1]; at 92.4 µM (top of the series)
  activity change, positive = activation: 93.2% (active)
[2]
  Potency: inactive
[5]
  Potency: inactive
[6]
  Potency: inactive

## O=S(=O)(O)c1ccc(N=Nc2c(O)ccc3ccccc23)cc1
[9]
  Potency: inactive
[4]
  Potency: inactive
[6]
  Potency: inactive

## CCCCCCCCCCCCOC(=O)c1ccc(O)cc1
[9]
  Potency: inactive
[2]
  Potency: inactive
[4]
  Potency: inactive
[5]
  Potency: inactive
[6]
  Potency: inactive

## O=C(Nc1ccc2c(O)c(N=Nc3ccc(N=Nc4ccc(S(=O)(=O)O)cc4)cc3)c(S(=O)(=O)O)cc2c1)c1ccccc1
[7]
  Potency: 50.5 µM (active)
[1]; at 92.4 µM (top of the series)
  activity change, positive = activation: -30% (inactive)
[6]
  Potency: inactive

## Cc1cc(=O)oc2cc(O)cc(O)c12
[1]; at 92.4 µM (top of the series)
  activity change, positive = activation: -20.6% (inactive)
[2]
  Potency: inactive
[3]
  Potency: inactive
[4]
  Potency: inactive
[5]
  Potency: inactive

## CC(C)(C)c1csc(-c2cc3cc(OCc4ccccc4CC(=O)O)ccc3o2)n1
[7]
  Potency: 113 µM (active)
[2]
  Potency: inactive
[4]
  Potency: inactive
[5]
  Potency: inactive
[6]
  Potency: 54.9 µM (active)

## O=c1oc2cc(O)ccc2c2oc3cc(O)ccc3c12
[7]
  Potency: inactive
[8]
  Potency: inactive
[2]
  Potency: inactive
[4]
  Potency: inactive
[5]
  Potency: inactive
[6]
  Potency: inactive

## Cc1cc(C)c(/C=C2\C(=O)Nc3ccccc32)[nH]1
[7]
  Potency: inactive
[8]
  Potency: inactive
[1]; at 42.5 µM (top of the series)
  activity change, positive = activation: 5.59% (inactive)
[2]
  Potency: inactive
[3]
  Potency: inactive
[4]
  Potency: 10.7 µM (active)
[5]
  Potency: inactive
[6]
  Potency: 9.52 µM (active)

## C=CC(=O)OCCOC(=O)C=C
[7]
  Potency: inactive
[2]
  Potency: inactive
[3]
  Potency: 43.6 µM (active)
[4]
  Potency: inactive
[5]
  Potency: inactive
[6]
  Potency: 43.6 µM (active)

## CCCCCCCCCCC[C@@H](C[C@@H]1OC(=O)[C@H]1CCCCCC)OC(=O)[C@H](CC(C)C)NC=O
[9]
  Potency: inactive
[2]
  Potency: inactive
[3]
  Potency: 9.52 µM (active)
[4]
  Potency: inactive
[5]
  Potency: inactive

## CCn1c2ccccc2c2cc([N+](=O)[O-])ccc21
[2]
  Potency: inactive
[4]
  Potency: inactive
[5]
  Potency: inactive
[6]
  Potency: inactive

## O=S(=O)(O)c1ccc(Nc2nc(Nc3ccc(/C=C/c4ccc(Nc5nc(Nc6ccc(S(=O)(=O)O)cc6)nc(N(CCO)CCO)n5)cc4S(=O)(=O)O)c(S(=O)(=O)O)c3)nc(N(CCO)CCO)n2)cc1
[7]
  Potency: inactive
[8]
  Potency: inactive
[1]; at 42.5 µM (top of the series)
  activity change, positive = activation: 7.49% (inactive)
[2]
  Potency: inactive
[3]
  Potency: inactive
[4]
  Potency: inactive
[5]
  Potency: inactive
[6]
  Potency: inactive

## Cc1ccc(O)c(N)c1
[7]
  Potency: inactive
[2]
  Potency: inactive
[4]
  Potency: inactive
[5]
  Potency: inactive
[6]
  Potency: inactive

## COc1ccc2cc1Oc1ccc(cc1)C[C@H]1c3c(cc4c(c3Oc3cc5c(cc3OC)CCN(C)[C@@H]5C2)OCO4)CCN1C
[8]
  Potency: 29.8 µM (active)
[1]; at 42.5 µM (top of the series)
  activity change, positive = activation: -56.4% (inactive)
[2]
  Potency: 23.9 µM (active)
[3]
  Potency: 5.35 µM (active)
[5]
  Potency: 23.9 µM (active)

## CC(C)(C)c1ccc(C(O)CCCN2CCC(C(O)(c3ccccc3)c3ccccc3)CC2)cc1 (stereo not drawn)
[7]
  Potency: 34.8 µM (active)
[2]
  Potency: 6.01 µM (active)
[4]
  Potency: inactive
[5]
  Potency: 4.77 µM (active)
[6]
  Potency: 7.56 µM (active)

## C/C=C/C=C/COC(=O)C(C)C
[9]
  Potency: inactive
[4]
  Potency: inactive

## COc1cc2nc(N3CCN(C(=O)c4ccco4)CC3)nc(N)c2cc1OC
[7]
  activity change, negative = cytotoxicity: -2.17% [at 31.6 µM] (inactive)
[2]
  activity change, negative = cytotoxicity: -23% [at 15.8 µM] (inactive)
[3]
  activity change, negative = cytotoxic: -17.7% [at 15.8 µM] (inactive)
[4]
  cytotoxicity: 2.18% [at 15.8 µM] (inactive)
[6]
  cytotoxicity increase: 63.2% [at 15.8 µM] (inactive)

## CCCCC(CC)CN1CN(CC(CC)CCCC)CC(C)(N)C1 (stereo not drawn)
[1]; at 42.5 µM (top of the series)
  activity change, positive = activation: -16.4% (inactive)
[2]
  Potency: 16.9 µM (active)
[3]
  Potency: 8.49 µM (active)
[4]
  Potency: inactive
[5]
  Potency: 21.3 µM (active)
[6]
  Potency: 10.7 µM (active)

## Oc1c(I)cc(Cl)c2cccnc12
[7]
  Potency: inactive
[8]
  Potency: 19.3 µM (active) and 11.9 µM (active)
[1]; at 42.5 µM (top of the series)
  activity change, positive = activation: -30.5% (inactive)
[1]; at 92.4 µM (top of the series)
  activity change, positive = activation: -54.8% (inactive)
[2]
  Potency: inactive
[3]
  Potency: 24.5 µM (active)
[4]
  Potency: inactive
[5]
  Potency: inactive
[6]
  Potency: 12.3 µM (active) and inactive

## O=c1c(O)c(-c2ccc(O)cc2O)oc2cc(O)cc(O)c12
[2]
  Potency: inactive
[5]
  Potency: inactive
[6]
  Potency: inactive

## CC(C)=CCNc1ncnc2c1ncn2[C@@H]1O[C@H](CO)[C@@H](O)[C@H]1O
[7]
  Potency: 1.96 µM (active)
[8]
  Potency: 10.6 µM (active)
[1]; at 42.5 µM (top of the series)
  activity change, positive = activation: -51% (inactive)
[2]
  Potency: inactive
[4]
  Potency: inactive
[5]
  Potency: inactive
[6]
  Potency: inactive
